The full list was thinned out, with hits kept by preference.
Dicer processing: human Dicer pre-microRNA cleavage inhibition. cat-ELCCA pre-miR-21 Dicer processing, chemiluminescence; active compounds read high. 47,000 tested, 6% active. z-score at 25 µM. AID 1347074. Q9UPY3; in the data active = z-score above about 3, passing the limit was not always enough;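 also: plate controls were vehicle for no effect and no enzyme for full effect; higher signal means more uncleaved substrate so more Dicer inhibition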
An asterisk follows results filed as active.

SMILES	Dicer processing
CC(C)S(=O)(=O)c1csc(NC(=O)Nc2ccc(Cl)cc2)c1	19
CN1CCN(C2=Nc3cc(Cl)ccc3Nc3ccccc32)CC1	20
Cc1cc(C)n2nc(C)c(-c3ccc(Cl)cc3)c2n1	1.9
Nc1nc(/C=C/c2ccccc2O)nc(-c2ccccc2O)n1	8
O=C1CC(c2cccc(Cl)c2)Cc2nc3nc(C(F)(F)F)nn3cc21 (configuration not stated)	3.8*
O=c1[nH]c2cc(Cl)c(Cl)cc2c(O)c1-c1ccccc1	0.07
CCOc1cc(C2C(C(=O)OC)=C(C)NC3=C2C(=O)c2ccccc23)cc(Cl)c1O (configuration not stated)	2.9
FC(F)(F)c1ccc(-c2nc(=S)[nH][nH]2)cc1	-0.04
CC1CC(C)CN(S(=O)(=O)c2cccc(-c3cn4cc(Cl)ccc4n3)c2)C1 (configuration not stated)	-0.12
CN1CCc2c(sc3c2C(=O)NC(c2ccc(-c4ccccc4Cl)o2)N3)C1 (configuration not stated)	-0.25
CCc1cccc(C)c1N=C(C#N)C1=C(O)c2ccccc2C1=O	-1.9
Cc1ccc(NC(=O)CCS(=O)(=O)Cc2ccccc2)c(Br)c1	4.5*
Cc1ccc(C(C2=C(O)CC(C)(C)CC2=O)C2C(=O)CC(C)(C)CC2=O)o1 (configuration not stated)	-0.3
Cc1ccc(Sc2nc(-c3cccs3)ns2)cc1	-0.79
COc1cccc(-c2cc(-c3ccc(C)o3)c(C#N)c(N)n2)c1	-2.7
Nc1ncnc2nc(SCc3ccc4nsnc4c3)[nH]c12	-2
O=C1OC(/C=C/c2ccccc2)=NC/1=C/c1cccc2ccccc12	3.5*
CCOC(=O)c1sc(S(C)=O)c2c1CC(c1ccccc1)CC2=O (configuration not stated)	1.6
COC(=O)c1ccc(C2Oc3c(OC)cccc3C3CC(c4cccs4)=NN32)cc1 (configuration not stated)	-1.6
c1ccc(Nc2ncnc3c2sc2ncccc23)cc1	-0.49
O=C(NCCNc1ccc(C(F)(F)F)cn1)Nc1cccc(Cl)c1Cl	-0.47
O=C(Oc1ccc(Cl)cc1)c1cscc1Sc1ccc(Cl)cc1	-1.1
Cc1ccc(Cc2c(C)nc(N3CCCC3)[nH]c2=O)cc1	0.86
c1ccc(-n2cc(-c3noc4ccccc34)cn2)cc1	1.6
CCOC(=O)c1oc2nc(-c3ccccc3)cc(C)c2c1NC(=O)Nc1ccc(Cl)cc1	-1.5
SMILES	Dicer processing
COC(=O)c1ccccc1NC(=S)OC	0.06
O=C1CC(c2ccccc2)CC(=O)N1c1ccccc1	-4
COc1cc(C2Nc3ccccc3-c3nnc(SC)nc3O2)ccc1O (configuration not stated)	27
O=C(O)c1ccccc1NC(C(=O)O)c1ccccc1 (configuration not stated)	5.5*
CCOc1cc(C2C(C(=O)OC)=C(C)Nc3nc4ccccc4n32)ccc1O (configuration not stated)	-1
COC(=O)/C=C1/NCC(OC(=O)c2ccc(C(C)(C)C)cc2)CNC1=O (configuration not stated)	4.4*
COc1cc(C=Nc2ccc(N3N=C(C)CC3=O)cc2)ccc1O	-6.6
CCOC(=O)c1oc2ccccc2c1CO	-0.55
Cc1nn(-c2ccccc2)c(C)c1C(=O)Nc1cccc(C(F)(F)F)c1	-0.51
c1cc(-c2nc3c4c5c(sc4ncn3n2)CCCCC5)ccn1	0.59
CC1CCN(C(=O)c2cc3n(n2)C(C(F)(F)F)CC(c2ccc(Br)cc2)N3)CC1 (configuration not stated)	5.4*
Cc1ccc(/C=N/NS(=O)(=O)c2ccc(C)cc2)cc1	0.17
O=c1cc(Nc2ccc(OC(F)(F)F)cc2)c2ccccc2o1	3.2*
Cn1c(=O)n(CC(=O)O)c(=O)c2c1nc1n2CCN1c1ccc(Cl)cc1	3.4*
CC(C)CC(C(=O)O)N1C(=O)C2CC=C(Cl)CC2C1=O (configuration not stated)	-0.93
COc1ccc(Br)cc1Br	0.45
COc1ccc(Oc2c(C(F)(F)F)oc3c(CN4CCCCC4)c(O)ccc3c2=O)cc1	-0.53
c1ccc(-n2cnc3cc(NCc4ccccn4)ccc32)cc1	2.6
CC1(C)CC(=O)C2=C(C1)Nc1ccccc1NC2c1ccc(O)c(O)c1 (configuration not stated)	4.7
C/C(=N\NC(=O)/C=C/C(=O)O)c1ccc([N+](=O)[O-])cc1	0.71
COc1cc(CNCCSc2nnnn2C)cc(Cl)c1OCc1ccc(Cl)cc1	0.17
O=C1c2ccc([N+](=O)[O-])cc2C(=O)N1CNc1cc(C(F)(F)F)cc(C(F)(F)F)c1	1.9
Cc1[nH]n(-c2ccccc2)c(=O)c1N=Nc1ccc(N2CCCCC2)cc1	3.6*
COc1ccc(OCCCC(=O)Nc2nc3ccc(S(C)(=O)=O)cc3s2)cc1	-2.4
COc1cc(N)c(Cl)cc1C(=O)OCCN1CCCCC1	-0.67
SMILES	Dicer processing
O=C(COc1nnc(SCC(=O)c2ccc3c(c2)OCCO3)n1C1Cc2ccccc2C1)c1ccc(F)cc1	0.16
Cc1cc(Cl)ccc1NC(c1ccccn1)c1ccc2cccnc2c1O (configuration not stated)	9.1*
c1ccc(-c2ccc(-c3cnc(-c4ccncc4)s3)cc2)cc1	3.1*
COc1ccccc1Nc1n[nH]c(=S)s1	-0.72
CN(C1CC2C=CC1C2)S(=O)(=O)c1cc(C(F)(F)F)cc(C(F)(F)F)c1 (configuration not stated)	-1.5
CN(C)/C=C/C=C/C=C/C(=O)c1ccc(Br)cc1	4.5*
S=C(Nc1ccccc1Cl)N1CCc2ccccc2C1	-0.33
CCCCCCSC1=C(C#N)C(=O)NC(CO)S1 (configuration not stated)	-2.3
CC1CCc2c(sc3nc(SC(C)C)nc(NCc4ccccc4)c23)C1 (configuration not stated)	-0.04
CC(=O)NNC(=O)c1sc2nc(-c3ccc(Cl)cc3)nn2c1C	2.4
Cc1ccc(C(=O)COC(=O)c2cc(Cl)ccc2O)cc1C	4*
CNC(=O)NNc1ccc(-c2csnn2)cc1	0.33
COC(=O)c1c(C)nc2n(CCN3CCCCC3)c3ccccc3n12	1.1
N#C/C(=N\Nc1ccccc1Cl)S(=O)(=O)c1ccc(Cl)cc1	1.2
CCc1ccc(C2CC(c3cccc(C)c3)n3nc(N)nc3N2)cc1 (configuration not stated)	-0.17
COc1ccc(-c2cc3ccccc3c(=O)o2)cc1	-0.62
O=c1[nH]nc(Sc2ccc(C(F)(F)F)cn2)n1C1CCCCC1	0.29
COc1ccc2c(c1)[C@@H]1C=CC[C@@H]1[C@H](c1ccc(C(=O)O)cc1)N2	4.2*
Cc1ccc(C(=O)O)c2c1N[C@H](c1cccc(Cl)c1)C1CC=CC21 (some centres not stated)	-1.7
CC1=C(C(=O)OCc2ccccc2)C(c2cccc(O)c2)C2=C(CC(c3ccccc3)CC2=O)N1 (configuration not stated)	3*

Screening results from PubChem.
